Shown are actives, neighbours in structure and some others; about 12% of the full set was active somewhere.
G9a block – qHTS Assay for Inhibitors of Histone Lysine Methyltransferase G9a; G9a H3K9 monomethylation, AlphaScreen, 2 h; Potency, µM (series often up to 102 µM), inactives show at the highest dose activity, negative = inhibition, usual class: inhibitors; Histone-lysine N-methyltransferase EHMT2 (Homo sapiens), Q96KQ7; 350,000 tested, 8.8% active; also: % is scaled to controls: 0 for no effect and ±100 for the full control effect; nearly all actives have a fitted effect of over 75% in size
Target sequence (Q96KQ7 913-1193 limits assumed): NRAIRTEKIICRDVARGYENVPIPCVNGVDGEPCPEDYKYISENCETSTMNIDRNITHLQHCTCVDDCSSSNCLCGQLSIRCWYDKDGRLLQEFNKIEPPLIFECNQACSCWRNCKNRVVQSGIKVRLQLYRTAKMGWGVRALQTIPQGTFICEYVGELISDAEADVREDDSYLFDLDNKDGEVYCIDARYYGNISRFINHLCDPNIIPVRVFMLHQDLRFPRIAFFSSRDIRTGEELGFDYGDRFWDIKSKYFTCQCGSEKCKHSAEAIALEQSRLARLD
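Compounds were preincubated with 20 nM G9a for 15 min, after which biotinylated H3K9 peptide (500 nM) and SAM (20 uM) started a 2 h room-temperature reaction. Monomethylated product was quantified by antibody-based AlphaScreen chemiluminescence.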
JMJD2A Tudor – qHTS Assay for Inhibitors of JMJD2A-Tudor Domain; Lysine-specific demethylase 4A (Homo sapiens), O75164; 390,000 tested, 4.4% active; AlphaScreen JMJD2A-Tudor / H3K4me3 peptide binding; Potency, µM (doses to about 114 µM), inactives show at the highest dose activity change, negative = inhibition, most hits filed as inhibitors; also: % is scaled to controls: 0 for no effect and ±100 for the full control effect; nearly all actives have a fitted effect of over 50% in size
BAZ2B inh – qHTS Assay for Inhibitors of BAZ2B | 360,000 tested, 4.4% active | Potency, µM (highest dose often 114 µM), inactives show at the highest dose activity change, negative = inhibition, most hits filed as inhibitors | Bromodomain adjacent to zinc finger domain protein 2B (Homo sapiens), Q9UIF8 | AlphaScreen BAZ2B-H3K14Ac peptide displacement; also: % is scaled to controls: 0 for no effect and ±100 for the full control effect; nearly all actives have a fitted effect of over 60% in size
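In this displacement format the biotinylated H3(5-23) peptide acetylated at Lys14 serves as ligand at 50 nM, with BAZ2B at 50 nM in PBS pH 7.4 containing 0.01% Tween-20. Donor and acceptor beads are 10 ug/mL final.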
Sfp PPTase inh – qHTS Assay for Inhibitors of Bacillus subtilis Sfp phosphopantetheinyl transferase (PPTase) | 4'-phosphopantetheinyl transferase ffp (Bacillus subtilis), Q9F4F7 | Biochemical Sfp PPTase activity, qHTS | Potency, µM, for inactives: largest response in the series, negative = inhibition, hits mostly inhibitors | 310,000 tested, 3.5% active | AID 1490, 2009;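 also: the enzyme is Sfp with the accession as filed and its product quenches rhodamine fluorescence; 0% = enzyme reaction without inhibitor and -100% = no enzyme wells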
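Reaction rates are the 30-min fluorescence difference (ex 525, em 598 nm) in wells containing 15 nM Sfp, 5 uM rhodamine-CoA and 12.5 uM BHQ-2-YbbR at pH 7.6 with 10 mM MgCl2.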
HP1b binding inh – HTS for Inhibitors of HP1-beta Chromodomain Interactions with Methylated Histone Tails. AlphaScreen HP1-beta / biotin-H3K9me3 peptide binding. Chromobox protein homolog 1 (Homo sapiens), P83916. 390,000 tested, 0.56% active. Potency, µM (highest dose often 114 µM), inactives show top-dose activity change, negative = inhibition, most hits filed as inhibitors; also: nearly all actives have a fitted effect of over 70% in size
Target sequence (P83916 whole entry, looked up): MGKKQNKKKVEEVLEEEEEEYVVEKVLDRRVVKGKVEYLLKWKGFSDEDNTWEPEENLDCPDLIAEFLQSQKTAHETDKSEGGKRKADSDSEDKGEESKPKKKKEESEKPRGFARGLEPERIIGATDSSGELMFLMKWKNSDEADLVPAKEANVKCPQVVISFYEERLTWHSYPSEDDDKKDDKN
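HP1-beta protein (50 nM final) preincubated 30 min at room temperature with biotinylated H3(1-18)K9me3 peptide (50 nM) in PBS pH 7.4, 0.01% Tween-20, then compound added for 30 min. AlphaScreen streptavidin donor/nickel chelate acceptor beads (10 ug/mL final), 30 min dark, luminescence read.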
* marks the source's active call; other numbers are inactive results; ? = inconclusive; / = no result shown; ! = not active in a repeat; [ ] = dose if it differs, or a comment. Calls follow the shape of the dose curve; as a rule, active = well fitted curve in the direction sought with a large enough effect; inconclusive = small, poorly fitted or top-dose-only effect, or another doubt; inactive = no such curve, though single readings can be large; an effect the other way counts as inactive or inconclusive. Potency is read from the fitted curve at half-maximal effect.

SMILES | G9a block | JMJD2A Tudor | BAZ2B inh | Sfp PPTase inh | HP1b binding inh
O=S(=O)(c1ccc2c(c1)OCCO2)N1CCN(S(=O)(=O)c2cc(F)c(Br)cc2F)CC1 | / | -14% | / | / | /
Nc1nc2c(s1)C(=O)CC(c1ccccc1)C2 (centres undefined) | 10%[12.7 µM] | -19% | 7% | 45µM* | 42%
Cc1ccc2[nH]c(-c3cccc(F)c3)cc(=O)c2c1 | 0.28µM*! | -8% | 5% | -4% | 44%
COc1cc(-c2nc3ccccn3c2/N=C/c2cccc(OC)c2O)ccc1O | 9% | ? | -15% | -11% | 20%
C#CCOCCOCCOCCNc1nc(N2CCN(C(=O)[C@H]([C@@H](C)CC)n3cc(CCC(=O)O)nn3)CC2)nc(N2CCN(C(=O)[C@H](Cc3ccc(O)cc3)n3cc(CCO)nn3)CC2)n1 | / | ? | / | / | 33%
CCOc1ccccc1NC(=O)NC(CC)c1c(-n2cccc2)sc2c1CCN(C)C2 (centres undefined) | ? | -32% | -23% | / | 6%
COc1ccc(-c2[nH]n(-c3ccc([N+](=O)[O-])cc3)c(=O)c2C=NCc2ccc(F)cc2)cc1 | -14%[59 µM] | -26% | 4% | -21% | 9%
Cc1ccc(NC(=O)CN2C(=O)C3C4C=CC(C4)C3C2=O)cc1S(=O)(=O)N(C)C (centres undefined) | -3%[59 µM] | -11% | 8% | -16% | 15%
O=c1cc(CSc2ccc(Cl)cc2)nc(-c2ccccc2)[nH]1 | 4% | -16% | -2% | 19% | 9%[57 µM]
CNc1ccccc1C(C)(C)c1cc(-c2cccc(OC)c2)no1 | 1.6µM* | -14% | -32% | 1% | 32%
CN1CCCN(C2C3CC4CC(C3)CC2C4)CC1 (centres undefined) | 10µM* | 1µM* | ? | 79µM* | ?
COC(=O)C1=C(c2ccccc2)c2ccccc2S(=O)(=O)N1CC(=O)Nc1ccc(OC)cc1OC | -38%[59 µM] | -22% | -20% | / | 27%
O=C1CC[C@@H](OCc2ccccc2)CCN1CC[C@H](Sc1ccccc1)c1ccccc1 | 40% | 21% | 1% | 4% | 66%
CCOC(=O)c1ccc(N/C(=N\S(=O)(=O)c2ccccc2C)c2ccccc2)cc1 | 12%[12.7 µM] | -21% | -29% | 20% | 5%
CC(=O)/C(N=Nc1c(C)n(C)n(-c2ccccc2)c1=O)=C(\C)O | -8% | -4% | ? | 2% | 49%
CCOCC(=O)Nc1nc2ccccc2s1 | 5%[59 µM] | -3% | 14% | 50µM* | 42%
CCCn1c(SCC(=O)C(C)(C)C)nc2ccccc21 | 35µM* | 6% | -15% | 56µM* | 46%
CCOC(=O)c1c(C)[nH]c(C(=O)NCC(c2ccco2)N2CCCCC2)c1C (centres undefined) | / | -1% | / | / | 41%
CC1CCCC(NC(=O)COC(=O)Cc2cn3ccsc3n2)C1C (centres undefined) | 50µM* | -21% | 2% | -13% | 9%
CCn1c(SCc2ccc(C(=O)OC)o2)nc2sc3c(c2c1=O)CCCC3 | 12%[2.33 µM] | -22% | -5% | 35µM* | 26%
COc1ccc(CCNC(=O)Cc2ccc(NC(=O)N3CCSc4ncccc43)cc2)cc1OC | -10%[59 µM] | 4% | -14% | / | 33%
C(=N\n1cnnc1)/c1ccccn1 | 10%[12.7 µM] | -14% | -4% | 22% | 27%
CC(C)C(=O)Nc1ccc(C(=O)N/N=C/c2cc(Br)cc(Br)c2O)cc1 | / | ? | 7.9µM* | -5% | 9%
CSc1nnc(C)c(/C=C/Nc2ccc(C)cc2)n1 | 6%[59 µM] | -5% | 9% | -5% | 10%
Cc1[nH]c2ccc(F)cc2c1CCN1C(=O)OC(C)(C)C1(C)O (centres undefined) | 0%[12.7 µM] | -1% | -26% | 6% | 0%
SMILES | G9a block | JMJD2A Tudor | BAZ2B inh | Sfp PPTase inh | HP1b binding inh
c1ccc(-c2csc(NNC3=NCCCCC3)n2)cc1 | 10µM* | -2%[11.4 µM] | ? | 40µM* | ?
Cc1cc(Nc2ccc(C(C)C)cc2)nc(-n2nc(C)cc2C)n1 | 8%[59 µM] | ? | -38% | / | 19%[57 µM]
C=CCc1cc(Cl)ccc1OCCn1ccnc1 | 7.1µM* | 20µM* | 50µM* | -27% | ?
COc1ccc(CCCc2n[nH]c(=S)o2)cc1C | 8.9µM* | -10% | -23% | 21% | 51%
COC(=O)c1cc(-c2ccc(Br)cc2)c2c(=O)n(C)c(=O)n(C)c2n1 | 8% | -8% | -2% | 7% | 48%
Cc1ccc(C)c(OCC(=O)OCC(=O)Nc2c(C)nn(-c3ccccc3)c2C)c1 | ? | -16% | 0% | / | 31%
CN1CCC(=NNC(=O)C(=O)Nc2cccc(Br)c2)CC1 | -5%[59 µM] | 22µM* | -27% | 12% | 5%
O=C(O)c1cccc(S(=O)(=O)Nc2ccccc2C(=O)NCCc2ccccc2)c1 | 3% | -4% | -9% | -1% | 3%
CCc1c(C)sc(NC(=O)c2cc(C)on2)c1C#N | / | -9% | 2% | -5% | 5%
C[C@H]1[C@H](C)CC[C@]2(C=O)CC[C@]3(C)C(=CC[C@@H]4[C@@]5(C)C[C@@H](O)[C@H](O)[C@@](C)(CO)[C@@H]5CC[C@]43C)[C@H]12 | / | / | / | 43% | /
O=[N+]([O-])c1cc(Br)cc(C=Nc2ccc3c(c2)OCO3)c1O | 45µM* | ? | 45µM* | ? | -13%
